Laboratory results reported in PubChem BioAssay (NCI).
About 83,000 compounds went through this panel and 20% of them were active in at least one assay; those are over-represented in the sample as a whole.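 Growth was measured after 48 h exposure to one concentration of compound in 96-well plates. Values under 10 count as active.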 Values without a mark were called inactive. The source made the active and inactive calls.

Legend:
Test in all cases: NCI-60 one-dose screen, 48 h (100 = growth as untreated, 0 = no growth, -100 = all killed)
Conditions in all cases: 10 µM unless noted
NCI/ADR-RES ovarian = tested on: NCI/ADR-RES ovarian
T-47D breast = tested on: T-47D breast
BT-549 breast = tested on: BT-549 breast
MDA-MB-435 melanoma = tested on: MDA-MB-435 melanoma
SW-620 colon = tested on: SW-620 colon
MCF7 breast = tested on: MCF7 breast
HCT-116 colon = tested on: HCT-116 colon
HCC-2998 colon = tested on: HCC-2998 colon
KM12 colon = tested on: KM12 colon

SMILES | growth (NCI/ADR-RES ovarian) | growth (T-47D breast) | growth (BT-549 breast) | growth (MDA-MB-435 melanoma) | growth (SW-620 colon) | growth (MCF7 breast) | growth (HCT-116 colon) | growth (HCC-2998 colon) | growth (KM12 colon)
CC(=O)/C=C/c1ccc2c(c1)OCO2 | 113% | 107% | 100% | 85.7% | 106% | 101% | 99.3% | 109% | 109%
C[C@]12CCc3sc(-c4cccc(F)c4)nc3C1=CC[C@@H]1[C@@H]2CC[C@]2(C)C(=O)CC[C@@H]12 | 68.3% | 3.07% (active) | 23.2% | 49.2% | 3.81% (active) | 10.8% | 0.513% (active) | 79.5% | 46.5%
COc1ccc(S(=O)(=O)Nc2c(/C=C\c3cc(OC)c(OC)c(OC)c3)ccc(OC)c2O)cc1OC | 2.42% (active) | 100% | 20.7% | -52% (active) | 22.6% | 15.7% | 12.6% | 22.6% | 4.9% (active)
O=C(c1cccc(O)c1O)c1cn(Cc2ccc(F)cc2)c2cccc(O)c12 | 19.3% | 34.5% | 41.4% | 14.2% | 37.1% | 26.9% | 30.7% | 35.6% | 44.1%
C[N+](C)(C)Cc1cc(Cl)ccc1O | 104% | 99.4% | 91.9% | 106% | 97.9% | 104% | 106% | 104% | 108%
CCCCN(CCCC)P(=O)(Oc1ccccc1)Oc1ccccc1 | 51.4% | 47.4% | 73.5% | 71.4% | 52% | 48.4% | 29.2% | 83.7% | 58.6%
N#CCCNc1ccccc1 | 108% | 111% | 108% | 98.9% | 103% | 103% | 108% | 106% | 113%
COc1ccc(NC([Se])=NC23CC4CC(CC(C4)C2)C3)cc1 | 1.9% (active) | -11.7% (active) | 11.3% | 20% | 2.24% (active) | 11.4% | 1.65% (active) | 14.6% | 5.4% (active)
COC(=O)[C@]12CCC(C)(C)C[C@H]1[C@H]1C(=O)C[C@@H]3[C@@]4(C)C[C@@]5(CC(C)(C)[C@@H]4CC[C@@]3(C)[C@]1(C)CC2)OO[C@@](C)(C(F)(F)F)O5 | 98.6% | 81.4% | 111% | 98.7% | 103% | 82.2% | 88.7% | 106% | 99.9%
CC1(C)[C@H](O)[C@H](F)C[C@@]2(C)Oc3ccc(C(=O)Nc4ccc5c(c4)NC(=O)C54CCN(CCCCC#N)CC4)cc3C[C@H]12 | 83.4% | 38.2% | 32.5% | 24.8% | 0.683% (active) | 27.6% | 18.5% | 68.5% | 22%
Brc1ccc2c(c1)c(-c1nc(-c3c[nH]c4ncccc34)cs1)cn2CCN1CCOCC1 | 50.3% | 1.14% (active) | 77.6% | 85.7% | 85.8% | 18.3% | 68.1% | 88.7% | 40.3%
CN(C)C(=O)Oc1ccc(Br)cc1 | 106% | 92.4% | 103% | 104% | 109% | 88.7% | 103% | 108% | 101%
CN1C(=O)C(=Cc2cn(Cc3ccccc3)c3ccccc23)C(=O)N(C)C1=O | 89% | 42.8% | 88.9% | 102% | 79.7% | 64% | 71% | 81.8% | 102%
COC(=O)[C@@H](C)C[C@H](Cc1ccccc1)NC(=O)c1nc([C@@H](C[C@H](C(C)C)N(C)C(=O)[C@@H](NC(=O)[C@H]2C[C@H](O)CCN2C)C(C)C)OC(C)=O)sc1C(C)C | 38.9% | 78.5% | -30.8% (active) | -48.3% (active) | 21.9% | 18.7% | 2.56% (active) | 14.1% | 0.729% (active)
CCOP(=O)(NC[C@H]1O[C@](O)(CO)[C@@H](O)[C@@H]1O)OCC | 100% | 98.1% | 87.1% | 106% | 104% | 95.1% | 95.6% | 103% | 99.3%
Clc1ccc2nnnn2n1 | 59.2% | 57.4% | 29.1% | -1.91% (active) | 24.5% | 19.2% | -15.9% (active) | 107% | -38% (active)
CC1(C)CN1P(=O)(N1CC1(C)C)N1CC1(C)C (stereo unspecified) | 113% | 107% | 105% | 124% | 100% | 92.8% | 105% | 110% | 116%
COC[C@@H]1C[C@@]2(C)[C@@H](CC[C@@H]3[C@@H]2CC[C@@]2(C)[C@H]3CC[C@]2(C)O)CC1=O | 101% | 88.2% | 89.1% | 108% | 110% |  | 96% | 94.9% | 101%
COc1cc(C=Nc2cc(Cl)cc(Cl)c2)ccc1N(CCCl)CCCl | 85.2% | 95.4% | 85.4% | 95.5% | 75.5% | 84.2% | 90.4% |  | 51.1%
C=CC[n+]1ccc(-c2cc[n+](CC=C)cc2)cc1 | 111% | 82.1% | 109% | 104% | 114% |  | 98.5% | 95.4% | 65.3%
N#C[Se]CCN1C(=O)c2ccccc2C1=O | 9.97% (active) | 49.9% | 34.3% | 20.8% | 23.9% | 25.4% | 9.26% (active) | 53.1% | 43%
O=C([O][Hg][CH2]C1COCC([CH2][Hg][O]C(=O)c2ccccc2)O1)c1ccccc1 (stereo unspecified) | 106% | 11.4% | 97.4% | 90.2% | -91.2% (active) | 20.9% |  | 114% | 102%
COc1ccc2c(c1)c(-c1nc(-c3c[nH]c4ncccc34)cs1)cn2CCN1CCOCC1 | 38.7% | -1.96% (active) | 50.6% | 73% | 75.5% | 5.06% (active) | 52.5% | 74.1% | 20.2%
CCOC(=O)[C@@H](C)C[C@H](Cc1ccccc1)NC(=O)c1csc([C@@H](C[C@H](C(C)C)N(C)C(=O)[C@@H](NC(=O)[C@H]2CCCCN2C)C(C)(C)CC)OC(C)=O)n1 | 14.7% | 70.7% | -40.2% (active) | -60.8% (active) | 21.9% | 24.2% | 0% (active) | 11.9% | 1.89% (active)
Nc1c(F)cc(-c2nc3cc(F)ccc3[se]2)cc1F | 94.6% | 5.78% (active) | 78.9% | 106% | 95.2% | 2.27% (active) | 37.1% | -44.5% (active) | 42.5%
O=C(CC1(O)C(=O)N(Cc2ccccc2)c2ccc(Br)cc21)c1ccc(C(=O)NCC2CCC3(CC2)OOC2(CCCCC2)OO3)cc1 (stereo unspecified) | -44.8% (active) | -29.2% (active) | 33.9% | 4.94% (active) | -16.5% (active) | 31.5% | 35.5% | 102% | -57.5% (active)
CC[C@H](NC(=O)[C@H]1CCCCN1C)C(=O)N(C)[C@H](C[C@@H](OC(C)=O)c1nc(C(=O)N[C@@H](Cc2ccccc2)C[C@H](C)C(=O)O)cs1)C(C)C | 9.47% (active) | 51.3% | -15.6% (active) | -36.5% (active) | 22.4% | 16.9% | 0.18% (active) | 8.05% (active) | 7.87% (active)
c1cnc2[nH]cc(-c3csc(-c4cn(CCCCN5CCCCC5)c5ccccc45)n3)c2c1 | 89.8% | 79.4% | 105% | 80.5% | 76.8% | 58.9% | 81.8% | 95.6% | 85.5%
O=C1C(Cl)=C(N2CCOCC2)C(=O)c2ccccc21 | 90.9% | -23% (active) | 106% | 67% | -16.5% (active) | 93.4% |  | 108% | 102%
